Unmarked numbers belong to inactive results. Active and inactive are the calls of the source. Rule as the data show it: active = log2 fold change growth below about -1.8; inactive = the rest.

A short description of the assay: C. elegans growth inhibition, whole organism, log2 fold change (AID 1259336).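 Also: growth scored by imaging after five days at 20 °C.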 The conditions noted are these: anthelmintic screen, stronger effect = lower value.
As to `CC[C@H](Sc1nc2ccccc2o1)C(=O)Nc1nccs1`, the log2 fold change growth is -0.397.
With `Nc1nccc2ccc(-c3ccc4nccn4c3)cc12` the figure was 0.14.
For `CC(C)[C@H](Oc1cccc2ccccc12)C(=O)O` the value was 0.534; for `O=C(c1ccco1)N(CCCn1ccnc1)c1nc2c(Cl)cccc2s1`, -2.18 (active).
With `O=C([C@H](Cc1c[nH]c2ccccc12)NS(=O)(=O)c1ccc(Cl)cc1)N1CCCCC1` the figure was -0.129.
Take `CC[C@H](Sc1nc2ccccc2o1)C(=O)Nc1nnc(C)s1`: the log2 fold change growth was 0.272.
On to `Clc1ccc(CN2CCN(C3=NCCN3)CC2)cc1Cl`, for which the log2 fold change growth is 0.0846.
With `Nc1ccc(C(=O)Nc2ccc(-c3nc4ccccc4o3)cc2)cc1` the figure was -7.04 (active); with `O=C(Nc1n[nH]c(=S)s1)c1cc(Br)ccc1Cl`, 0.172.
For `Cc1ccc(Oc2ccc(NC(=O)CNc3ccccc3N3CCCC3=O)cc2)cc1` the value was 0.0475.
For the compound `O=C1Nc2ccc(Br)cc2[C@@]12NCCc1c2[nH]c2ccccc12`, the log2 fold change growth was -0.19.
With `Clc1ccc(CCNc2cc(-c3ccccc3)nc3ncnn23)cc1` the figure was -0.81; with `Cc1ccc2[nH]c3c(NCCN(C)C)ncnc3c2c1`, 0.351.
With `O=C(Nc1ccc(N2CCNCC2)nc1)c1oc(-c2ccccc2)nc1C(F)(F)F` the figure was -0.164; with `CCc1ccccc1-n1c(C)cn2c3c(=O)n([C@H](C(=O)OC)C(C)C)c(=O)n(C)c3nc12`, 0.456; with `CS(=O)(=O)Cc1nc2ccccc2oc1=O`, -0.133.
As for `Nc1ccc2ncnc(Nc3ccc(OCc4cccc(F)c4)c(Cl)c3)c2c1`, the log2 fold change growth was -0.0667.
With `O=C(Nc1ccccc1-c1nc2c(C(=O)O)cccc2o1)c1ccccc1` the figure was -0.0236; with `CCCn1c(NC(=O)c2ccc3ccccc3n2)nc2ccccc21`, -0.0431.
With `CO[C@H]1/C=C/O[C@@]2(C)Oc3c(C)c(O)c4c(O)c(c(/C=N/N5CCN(C)CC5)c(O)c4c3C2=O)NC(=O)/C(C)=C\C=C[C@H](C)[C@H](O)[C@@H](C)[C@@H](O)[C@@H](C)[C@H](OC(C)=O)[C@@H]1C` the figure was 0.729; with `Nc1ncc(-c2cn[nH]c2)cc1-c1nc2ncc(Cl)cc2[nH]1`, -0.454; with `CCOC(=O)NC(=O)c1ccsc1NC(=O)c1nc2ccccc2s1`, -3.88.
With `COc1ccc(N(CCc2cccc(C)n2)C(=O)C2CCCCC2)cc1` the figure was -0.0192; with `CCN(CC)CCCCCCNc1cc(OC)cc2c(C)ccnc12`, -0.053; with `Cc1cc(=O)[nH]c(-n2nc(C)cc2C)n1`, 0.36.
For `Nc1cccnc1Nc1ccc(Cl)cc1`, the log2 fold change growth is 0.497.
With `NC[C@@H](c1cccs1)S(=O)(=O)c1ccccc1` the figure was 0.289; with `CO[C@@H](C(=O)N1Cc2[nH]nc(NC(=O)c3ccc(N4CCN(C)CC4)cc3)c2C1)c1ccccc1`, 0.339; with `O=C(NCc1cc(Cl)cc(Cl)c1)c1c(C(F)(F)F)nc2ccccn12`, -0.11.
For `O=C(NCc1ccco1)N1CCN(Cc2ccc(Cl)s2)CC1` the value was 0.334.
Regarding `COc1ccc(-c2cncc3ccc(C(=O)NCCCn4ccnc4)nc23)cc1`, the log2 fold change growth was 0.283.
With `CC(=O)Nc1ccc(-c2noc(C[C@H]3CCCN(Cc4cccc(F)c4C)C3)n2)cc1` the figure was 0.251; with `CC1CC1C(=O)NC1CCN(CC2(c3ccccc3)CCCCC2)CC1` (stereo not drawn), 0.347; with `CC(C)[C@H](NC(=O)Cc1cccc2ccccc12)C(=O)Nc1cccc(C#N)c1`, 0.334.
For `CC1CCCN(C(=O)C(C)Nc2cc(Cl)ccc2N2CCOCC2)C1` (stereo not drawn) the value was 0.538; for `CC(C)(C)OC(=O)N1CCC(Cn2nc(-c3cnc4ccccc4c3)c3c(N)ncnc32)CC1`, -0.248; for `O=C(Nc1nc(-c2ccccn2)cs1)c1cncn1-c1ccccc1`, -0.307.
For the compound `C[C@@H](C(=O)N1CCCC1)N1CCN(S(=O)(=O)c2ccc(C(C)(C)C)cc2)CC1`, the log2 fold change growth is 0.667.
